Assay outcomes: PubChem, several laboratories
tim23-1 inh – growth inhibitors of tim23-1 mutant yeast, primary screen, luminescence, uHTS. inhibition, % at 20 µM. S. cerevisiae tim23-1 growth, BacTiter-Glo luminescence, 24 h. 1.3% of 330,000 active. AID 463212, 2010;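 active means growth inhibition of the mutant yeast at or above 50%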;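 further: temperature-sensitive mutant grown at 25 °C; plate controls were DMSO-treated mutant yeast for no effect and medium wells lacking yeast for full effect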
NALP1 yeast inh – NALP1 inflammasome inhibitors in reconstituted yeast, colorimetric, S. cerevisiae, triplicate retest; S. cerevisiae NALP1/ASC/caspase-1 growth, X-gal OD620, 72 h; inhibition, % at 10 µM; 0.61% of 280,000 active; in the data active means inhibition mostly above about 24%, no sharp cut-off; inactive means mostly below about 32%
TIM10 inh – growth inhibitors of isogenic TIM10 control yeast, primary screen, counter-screen for tim10-1 yeast inhibitor project, luminescence, uHTS; 1.4% of 330,000 active; inhibition, % at 10 µM; AID 463195, 2010; S. cerevisiae TIM10 strain growth, BacTiter-Glo luminescence, 24 h;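 active means inhibition of 40% or more at the single tested concentration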;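 further: wild-type TIM10 isogenic control strain grown at permissive 25 °C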
NALP3 yeast inh – NALP3 inflammasome inhibitors in reconstituted yeast, primary screen, luminescence, uHTS | AID 2825, 2010 | Yeast reconstituted NLRP3/ASC/caspase-1, beta-gal luminescence, 24 h | inhibition, % at 10 µM | 0.39% of 330,000 active;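 active means inhibition of 50% or more; inactive means inhibition below 50%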;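 further: plate controls were induced DMSO wells for no effect and uninduced yeast grown without galactose for full effect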
tim10-1 inh – growth inhibitors of tim10-1 mutant yeast, primary screen, luminescence, uHTS; S. cerevisiae tim10-1 ts strain growth, BacTiter-Glo, 24 h; inhibition, % at 20 µM; 2.2% of 330,000 active;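 active means inhibition of at least 40%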;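 further: mutant grown at 25 °C; 0% = DMSO wells with yeast and 100% = wells holding no yeast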
SKKanGAS inh – S. pyogenes SKKanGAS growth inhibitors in kanamycin, primary screen, streptokinase expression inhibitor project, SKKanGAS strain, BacTiter-Glo luminescence; 6 h; inhibition, % at 7.5 µM; 1.3% of 300,000 active;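 active means mean replicate score, as percent of positive control median, at least 50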;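 further: strain carries kanamycin resistance gene driven by streptokinase promoter and grows in 40 µg/ml kanamycin; loss of luminescence reflects streptokinase promoter inhibition or plain growth inhibition; 0% = median of DMSO wells and 100% = positive control at its reference dose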
Numbers without * were called inactive; x = no result shown. Hits are enriched below; roughly 4.9% of the tested compounds scored in any of these assays.

SMILES | tim23-1 inh | NALP1 yeast inh | TIM10 inh | NALP3 yeast inh | tim10-1 inh | SKKanGAS inh
CCOC(=O)c1c(NC(N)=O)sc(C)c1C | 16.8 | 19.5 | 10.6 | 12.9 | 14.5 | -3.0
COc1cc(/C(C)=C/c2ccccc2)c2c(c1)oc1ccccc12 | x | -17.2 | x | x | x | 55.2*
CN1C(=O)[C@@H]2[C@@H]3C[C@@H]([C@H]4ON=C(c5ccc(Cl)cc5)[C@@H]34)[C@@H]2C1=O | 16.1 | 20.7 | 10.0 | 5.5 | 0.8 | 2.3
COc1ccc(-c2cc3ccccc3[nH]2)cc1 | 7.6 | 7.9 | -3.1 | 14.0 | 7.0 | -0.9
O=C(c1cc(COc2ccc(F)cc2Cl)on1)N1CCCCCC1 | 48.8 | 30.9 | -3.6 | 31.3 | 37.1 | 1.7
CCc1nnc(NC(=O)c2ccc(COc3cccc(C)c3)o2)s1 | -1.1 | 15.2 | -9.5 | 13.2 | 2.3 | -4.8
CC(=O)c1cccc(NC(=O)CSC(=O)c2ccccc2)c1 | 34.6 | 31.9 | 22.3 | 8.9 | 31.7 | -2.3
COc1cc(C)ccc1NC(=O)Cc1csc(NC(=O)Nc2ccccc2OC)n1 | 19.5 | x | 8.8 | 0.5 | 6.4 | 56.1*
COc1ccccc1NC(=O)Cc1csc(NC(=S)Nc2ccc(C)cc2)n1 | 3.1 | 14.2 | -11.8 | 13.2 | 28.6 | 57.5*
O=C(CCCCCNC(=O)c1ccccc1)N=Nc1c(O)[nH]c2c(Br)cc(Br)cc12 | 5.0 | -20.3 | 8.8 | 16.0 | 13.0 | 59.4*
COc1cc(Cc2cc(N)nc(N)n2)cc(OC)c1OC | 10.7 | -3.1 | -11.1 | 24.1 | 21.1 | 70.8*
CC(C)(C)c1ccc(C(=O)NC(=S)NNC(=O)COc2ccccc2)cc1 | 25.2 | -2.0 | -54.5 | 22.9 | 11.1 | 91.4*
Cc1cc(NCc2ccccn2)n2nc(C)c(-c3ccc(Cl)cc3)c2n1 | 17.1 | 3.5 | 27.5 | 17.3 | 17.9 | 81.1*
O=C(NCCO)/C(=C\c1ccc([N+](=O)[O-])o1)NC(=O)c1ccccc1 | 3.4 | 3.5 | 1.0 | 9.3 | 11.8 | 0.0
Cn1c(CNC(=O)CNC(=O)c2ccc(F)cc2)cc(=O)n(C)c1=O | -1.5 | 8.0 | 5.3 | 8.9 | 6.1 | 56.4*
O=C(NN=C1c2ccccc2-c2ccccc21)c1cccc(Br)c1 | -26.4 | 9.2 | 24.4 | 15.9 | 17.4 | 71.8*
CC(=O)O[C@H]1[C@@H](O)[C@H](O)[C@H](Oc2c(O)c(C)c3c4c2[C@@H](C)CC[C@@H]4[C@@H](C)C[C@H]3C=C(C)C)O[C@H]1C | 45.7 | x | 8.7 | -4.0 | 30.2 | x
Cc1ccccc1NC(=S)NC(=O)c1cncc(Br)c1 | 34.4 | 15.9 | 12.5 | 21.4 | 31.0 | -5.8
O=C(O)c1ccc(N2C(=O)CC(SC(=NCc3ccc4c(c3)OCO4)Nc3ccc(F)cc3)C2=O)cc1 (stereo unspecified) | 12.1 | 5.2 | -3.3 | 0.6 | 17.0 | 59.5*
CC(=O)Nc1ccc(NC(=O)CCCn2cnc3ccccc3c2=O)cc1 | 16.4 | 26.5 | -8.2 | -10.0 | 10.9 | -0.8
Cc1sc2nc(CSc3nc4ccccc4s3)[nH]c(=O)c2c1C | 6.7 | 36.2* | 25.4 | 5.3 | 26.3 | 4.0
O=C(/C=C1\NC2(CCCC2)Cc2ccccc21)C(=O)N/N=C/c1ccccc1O | 47.7 | 22.1 | 22.7 | 16.7 | 32.8 | 95.6*
Cc1ccc(C(CC(=O)O)NC(=O)CCNC(=O)c2ccco2)cc1 (stereo unspecified) | 13.2 | x | 1.0 | 31.5 | 14.2 | x
CCOc1ccc(NC(=O)Nc2cc(OCC(F)(F)F)cc(OCC(F)(F)F)c2)cc1 | -3.7 | 3.2 | 13.8 | -5.3 | 15.3 | 20.1
Cc1c(NC(=O)CCCCCN2C(=O)c3ccccc3C2=O)c(=O)n(-c2ccccc2)n1C | 7.4 | 14.6 | -8.0 | 10.1 | 3.2 | -6.3
SMILES | tim23-1 inh | NALP1 yeast inh | TIM10 inh | NALP3 yeast inh | tim10-1 inh | SKKanGAS inh
O=S(=O)(Nc1ccc(N=Nc2ccc(O)c3ccccc23)cc1)c1ccccc1 | 20.3 | 18.2 | 15.0 | 34.5 | 29.9 | 96.0*
O=C(Nc1ccc(F)cc1)c1nc2c(nnn2Cc2cccc3ccccc23)c(=O)[nH]1 | -6.3 | x | -29.4 | -5.5 | 0.0 | 61.7*
NC(=O)c1oc2ccccc2c1NC(=O)c1ccc(F)cc1 | 14.0 | 14.6 | 13.4 | 16.0 | 14.3 | -5.0
Cc1ccc(/C=N/Nc2ccnc3cc(Cl)ccc23)c(C)c1 | 2.9 | 59.7* | 13.1 | 13.2 | 9.4 | 94.7*
O=C(Nc1ccc(C2=NCCN2)cc1)c1ccc(C(=O)Nc2ccc(C3=NCCN3)cc2)c([N+](=O)[O-])c1 | -354.1 | 35.0* | -89.7 | 18.6 | -9.6 | 19.2
Cc1ccc(Cl)cc1NC(=O)CN1C(=O)COc2ccc(S(=O)(=O)N3CCOCC3)cc21 | 6.0 | 4.3 | -4.0 | 3.5 | 10.8 | 4.6
Cc1cccc(-c2cc3nc(C)cc(NCCCN(C)C)n3n2)c1 | -1.4 | -4.3 | 6.6 | -8.5 | 18.6 | -0.2
CCOC(=O)c1c(-c2ccccc2)cn2ccccc12 | 2.3 | 25.1* | -3.3 | 24.3 | 3.2 | 6.0
O=C(Nc1nc(-c2ccccn2)cs1)c1ccc2c(c1)OCCO2 | 14.1 | -6.8 | 2.6 | 27.0 | 5.4 | 83.5*
CCOc1ccc(C(=O)NC(=S)N(Cc2ccccc2)Cc2ccccc2)cc1 | x | 8.2 | x | x | x | 98.2*
COc1cc(-c2c(C#N)c(N)nc3c2c(C)nn3-c2ccc(C)c(C)c2)cc(OC)c1OC | 11.7 | 1.1 | 11.3 | -1.0 | 11.2 | 50.2*
CC(OC(=O)c1ccc(NC(=O)CC#N)cc1)C(=O)NC(=O)NC1CCCCC1 (stereo unspecified) | 10.9 | 13.8 | 5.0 | 20.5 | 1.2 | 59.5*
CCCCCCc1c(O)nc(SCC(=O)O)[nH]c1=O | x | 32.7* | x | x | x | -2.5
NCCCCCc1nnc(SCC(=O)c2ccc(Cl)cc2)o1 | 10.5 | 28.1 | -15.6 | 20.6 | 6.6 | 4.4
COc1ccc(-c2nn(-c3ccccc3)cc2C(=O)NC(=S)NNC(=O)c2ccncc2)cc1 | -12.7 | -9.7 | 14.9 | 35.6 | 4.8 | 88.9*
N#Cc1ccc(C(=O)OCCc2cc3ccccc3c(=O)o2)cc1 | 9.0 | x | -5.4 | 43.5 | -12.5 | x
CCN(CC(=O)Nc1cc(Cl)ccc1C)C(=O)c1ccc(N2CCCC2=O)cc1 | -13.5 | x | 10.3 | 8.4 | -8.3 | x
Cc1cccc(OCC(=O)Nc2ccc(C(=O)Nc3ccccc3C(=O)O)cc2)c1C | 7.3 | -2.9 | 7.6 | 7.9 | 2.6 | 57.7*
N#Cc1ccc(C(=O)Nc2nnc(-c3cccs3)o2)cc1 | 5.6 | -6.3 | -20.5 | 19.4 | 9.8 | 52.4*
CCCC[n+]1ccn(-c2nc3ccccc3nc2[N-]S(=O)(=O)c2ccc(Br)cc2)c1 | -9.2 | 24.8 | -2.6 | 6.5 | -6.2 | 4.7
Cc1cc(=O)[nH]c(SCCCOc2ccc(F)cc2)n1 | 5.7 | 40.9* | -13.1 | 10.0 | 16.5 | -4.4
CCOC(=O)CNC(=O)CSc1nc2cccnc2n1C1CCCCC1 | 16.1 | 17.4 | -4.3 | -9.9 | 11.7 | 0.2
CN1c2ccccc2C(C)(C)C12C=Nc1c(ccc3ccccc13)O2 (stereo unspecified) | 17.1 | 1.3 | 4.2 | 25.4 | 13.1 | 104.8*
